Molecules are shown by their SMILES. Compounds without any hit were thinned out: in the full panel of roughly 79,000, 15% have a hit. A number with no mark means an inactive call. Calls of active or inactive are those of the source. No stated cut-off is given here; in the data, active means growth inhibition above about 70%; inactive means the rest.

This test is described as follows: NCI Yeast Anticancer Drug Screen. Data for the rad50 strain (AID 155).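 Further: 0% = growth of vehicle-only cultures of the same strain.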 To be noted: S. cerevisiae rad50 strain growth inhibition; at 50.0 µM; stronger effect = higher value. In a few lines:
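Inhibition values express reduced yeast growth in compound-treated cultures relative to vehicle-treated controls.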
`CN(C)S(=O)(=O)c1ccc(Cl)cc1`: the growth inhibition was -1.65%.
Regarding `COc1cc([N+](=O)[O-])c(C)cc1Br`, the growth inhibition was 3.55%.
Next, `Cc1cc(C)c(S(=O)(=O)c2cccs2)c(C)c1`: -7%; `Cc1ccc(C(C)C)c(OC(=O)NCCCCCCNC(=O)Oc2cc(C)ccc2C(C)C)c1`: -11%; `O=C1c2ccccc2SC[C@@H]2CCCN12`: 22.9%.
The same measure for `CCCCCCCCCCCCCCCCCCN(C)CC(COC)OP(=O)([O-])OCC[N+](C)(C)C` (stereo not drawn): 22.6%.
The same measure for `Cc1ccc(C(O)/C(=N/N)c2nc3ccc([N+](=O)[O-])cc3[nH]c2=O)cc1` (stereo not drawn): 6.45%; for `Cc1cc2c(=O)cc(-c3ccccc3)oc2c(C(=O)O)c1C`: -12.7%; for `NC(=O)CSCC(=O)O`: -5.9%.
With `CCn1c2ccccc2c2cc(N)c(N=Nc3ccc(-c4ccc(N)c(OC)c4)cc3OC)cc21`, the growth inhibition was 31.4%.
The same measure for `O=C(Nc1cccc(C(=O)NCCCO)c1)/C(=C/c1ccccc1)NC(=O)c1ccccc1`: 0%.
The same measure for `O=c1ccc(-c2ccccc2)n[nH]1`: -25.4%; for `CCc1ccc(N=Nc2c(F)c(F)c(N)c(F)c2F)cc1`: 6.1%; for `Nc1cc(=O)n(-c2ccccc2)nc1Cl`: 2.05%.
The same measure for `Oc1ccccc1C1SC(c2ccccc2O)SC(c2ccccc2O)S1` (stereo not drawn): 96.9% (active).
In the case of `O=C(Nc1cccc2ccccc12)O/N=C/c1ccccn1`, the growth inhibition was -9.3%.
The same measure for `CC(C)(C)[N+](=O)[O-]`: -17.2%.
Next, `N#CCN1CCOCC1`: 31.5%.

(Values after PubChem BioAssay (NCI).)
